For test [1], the system named is C33A. The experiment in a line: Primary qHTS to identify gynecologic anti-cancer compounds using libraries of approved drugs and bioactive compounds (AID 1345084). Further: nearly all actives have a fitted effect of over 55% in size. As to conditions: Gynecologic cancer cell panel viability, ATPlite luminescence, 48 h; series mostly up to 57.5 µM. An outline of the steps:
(§1)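 ATP-based viability (ATPlite), 1,000 cells/well, 16 h pre-incubation, 48 h compound at 37 C, 5% CO2, 15 min RT before read.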
A general note: Quantitative high-throughput screening tests each substance at several concentrations.

Test [2] has as its system CAOV3. The description is as above. To be noted: Gynecologic cancer cell panel viability, ATPlite luminescence, 48 h; series mostly up to 57.5 µM. An outline of the steps: as §1
Test [3] relates to CASKI. The description is as above. As to conditions: Gynecologic cancer cell panel viability, ATPlite luminescence, 48 h; series mostly up to 57.5 µM. An outline of the steps:
as §1
(In ATP-based viability assays light output follows the ATP content of the culture.)

For test [4], the system named is Es-2. The test is described as above. As to conditions: Gynecologic cancer cell panel viability, ATPlite luminescence, 48 h; series mostly up to 57.5 µM. An outline of the steps: as §1
Test [5] has as its system HeLa. Described as above. As to conditions: Gynecologic cancer cell panel viability, ATPlite luminescence, 48 h; series mostly up to 57.5 µM. The essentials:
as §1

Test [6] deals with Hek293T. The test is described as above. To be noted: Gynecologic cancer cell panel viability, ATPlite luminescence, 48 h, control line for the selectivity index; series mostly up to 57.5 µM. The essentials: as §1
In test [7] the test system is JEG-3. Described as above. To be noted: Gynecologic cancer cell panel viability, ATPlite luminescence, 48 h; series mostly up to 57.5 µM. An outline of the steps: as §1
The test system of test [8] is OV90. The description is as above. As to conditions: Gynecologic cancer cell panel viability, ATPlite luminescence, 48 h; series mostly up to 57.5 µM. The essentials:
as §1

Test [9] concerns PA-1. The test is described as above. To be noted: Gynecologic cancer cell panel viability, ATPlite luminescence, 48 h; series mostly up to 57.5 µM. The essentials: as §1
In test [10] the test system is SKOV3. The description is as above. To be noted: Gynecologic cancer cell panel viability, ATPlite luminescence, 48 h; series mostly up to 57.5 µM. The essentials:
as §1

In test [11] the test system is Tov-21-G. The description is as above. To be noted: Gynecologic cancer cell panel viability, ATPlite luminescence, 48 h; series mostly up to 57.5 µM. The essentials: as §1
Test [12] concerns Tov112D. Described as above. As to conditions: Gynecologic cancer cell panel viability, ATPlite luminescence, 48 h; series mostly up to 57.5 µM. An outline of the steps:
as §1

Test [13] can be described thus: Drug repurposing screens with cells derived from glioblastoma tumor samples (AID 1345199). Further: nearly all actives have a fitted effect of over 40% in size. To be noted: GBM patient neurospheres viability, ATP luminescence, 48 h. The essentials:
(§2)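 Four patient lines of CD133+ GBM neurospheres were screened at several concentrations; hits were retested in those lines plus three slower-growing GBM lines, using 48-hour treatment and ATP-based viability.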

Test [14] concerns WaGa. The experiment in a line: qHTS assay to identify novel small-molecules to repurpose for Merkel cell carcinoma treatment (AID 1296009). Further: nearly all actives have a fitted effect of over 60% in size. As to conditions: MCC and control cell lines, CellTiter-Glo viability, 72 h; series mostly up to 46 µM. The essentials:
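After compound transfer in DMSO, plates were kept 72 hr at 37 degree celsius. Luminescent ATP signal from CellTiter-Glo served as viability measure, normalized against DMSO and no-cell controls.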

Test [15] concerns astro. The experiment in a line: Drug repurposing screens with cells derived from glioblastoma tumor samples (AID 1345199). Further: nearly all actives have a fitted effect of over 40% in size. As to conditions: viability, ATP luminescence, 48 h; series mostly up to 45.9 µM. An outline of the steps: as §2
[16] abbreviates: at 45.9 µM (top of the series), tumour line B.
Where [17] appears, read: at 45.9 µM (top of the series), tumour line D.
Where [18] appears, read: at 46.1 µM (top of the series), tumour line C.

Records with an inconclusive call do not appear. A number with no mark means an inactive call. Active and inactive are the calls of the source. The call rests on the fitted dose curve; in most records, active means well fitted curve in the direction sought with a large enough effect; inconclusive means small, poorly fitted or top-dose-only effect, or another doubt; inactive means no such curve, though single readings can be large; an effect the other way counts as inactive or inconclusive.
On the % scale 0 is the no-effect control and ±100 the full control effect; potency means the concentration at half of the fitted maximal effect.

In the case of `COc1ccc(-c2cc(=S)ss2)cc1`, the Potency result in [1], in test [2], in [3], in [4], in test [5] and in [6] was “inactive” throughout. In addition, the Potency entry in test [7], in [8], in [9], in test [10], in test [11] and in test [12] was “inactive” in each case. For the same compound, the activity, negative = cell killing in [13] (setting [16]) was -21.5%; in [13] (setting [17]) it was -22.3%; in [13] (setting [18]), -27.4%.
As to `C/C(=N\O)c1ccc(OCC(=O)N2CCCCC2)cc1`, the Potency entry in [14], in test [1], in test [3], in test [5], in test [6] and in test [9] was “inactive” each time. Further, in test [12], the Potency entry was “inactive”.
Regarding `CCNc1nc2c(ncn2[C@H]2C[C@H](O)[C@@H](CO)O2)c(=O)[nH]1`, the Potency entry in test [1], in test [2], in [3], in test [4], in test [5] and in test [6] was “inactive” each time. Besides, the Potency result in [7], in test [8], in test [9], in [10], in test [11] and in test [12] was “inactive” in each case.
For the compound `O=C(O)Cc1ccc2c(c1)C(=O)c1ccccc1CO2`, the Potency entry in test [14], in [1], in test [3], in test [4], in test [5] and in test [6] was “inactive” throughout. Moreover, the Potency result in test [7], in [8], in test [9], in test [10], in test [11] and in test [12] was “inactive” in each case.
Turning to `CS(=O)(=O)c1ccc(-n2nc(C(F)(F)F)cc2-c2ccc(F)cc2)cc1`, the Potency entry in [1], in test [2], in test [3], in test [4], in test [5] and in [6] was “inactive” in each case. Moreover, the Potency result in test [7], in test [8], in test [9], in [10], in [11] and in [12] was “inactive” throughout.
Take `O=Cc1ccc(O)c(O)c1O`: the Potency result in [1], in test [2], in test [3], in test [4], in test [5] and in [6] was “inactive” each time. For the same compound, the Potency result in test [7], in test [8], in test [9], in test [10], in test [11] and in [12] was “inactive” each time.
On to `Cc1ccc(O)c(-n2nc3ccccc3n2)c1`, for which the Potency result in [14], in test [1], in test [4], in test [5], in test [6] and in test [7] was “inactive” each time. Moreover, the Potency entry in test [9], in test [10], in [11], in test [12] and in test [15] was “inactive” throughout. The Potency in test [8] is 3.55 µM (active). The figures for the activity, negative = cell killing in test [13] (setting [16]), in test [13] (setting [17]) and in test [13] (setting [18]) were -17.2%, -17.5% and -2.87%, respectively.
In the case of `CCCCC1C(=O)N(c2ccccc2)N(c2ccc(O)cc2)C1=O` (stereo not drawn), the Potency is 2.99 µM (active) in [14], 22.4 µM (active) in test [12] and 7.94 µM (active) in test [13] (tumour line A). Besides, the Potency entry in test [3], in [5] and in test [7] was “inactive” each time. Moreover, the activity, negative = cell killing in [13] (at 20 µM (top of the series), tumour line C) was -14.9%.
Turning to `CC(C(=O)O)c1ccc2c(c1)[nH]c1ccc(Cl)cc12` (stereo not drawn), the Potency result in [14], in test [1], in test [3], in [4], in test [5] and in test [6] was “inactive” each time. In addition, the Potency result in test [7], in [8], in test [9], in [10], in test [11] and in [12] was “inactive” throughout. The activity, negative = cell killing is -6.45% in test [13] (setting [16]); -15.7% in test [13] (setting [17]); -16.3% in [13] (at 46 µM (top of the series), tumour line A); -19.6% in [13] (setting [18]).
